Results on eleven compounds are retold here after ChEMBL document CHEMBL3988442, “University of Dundee, Small-Polar-MMV Screening Library” (2021).

For some of these results: Results with a measured potency or affinity are listed apart.

Holding throughout (design): scale not given: direction of the effect not stated beside the values
Assay [1] deals with Protein translocase subunit SecA (Escherichia coli (strain K12)) (UniProt P10408). Briefly: Assay to Identify E. coli SecA ATPase Inhibitors. The assay is classed as functional. The conditions noted are these: 30 µM.
Assay [2] concerns the target T1, Ubiquitin-activating enzyme e1, putative (Leishmania donovani (strain BPK282A1)) (UniProt E9BSI1).
T1 sequence (whole entry): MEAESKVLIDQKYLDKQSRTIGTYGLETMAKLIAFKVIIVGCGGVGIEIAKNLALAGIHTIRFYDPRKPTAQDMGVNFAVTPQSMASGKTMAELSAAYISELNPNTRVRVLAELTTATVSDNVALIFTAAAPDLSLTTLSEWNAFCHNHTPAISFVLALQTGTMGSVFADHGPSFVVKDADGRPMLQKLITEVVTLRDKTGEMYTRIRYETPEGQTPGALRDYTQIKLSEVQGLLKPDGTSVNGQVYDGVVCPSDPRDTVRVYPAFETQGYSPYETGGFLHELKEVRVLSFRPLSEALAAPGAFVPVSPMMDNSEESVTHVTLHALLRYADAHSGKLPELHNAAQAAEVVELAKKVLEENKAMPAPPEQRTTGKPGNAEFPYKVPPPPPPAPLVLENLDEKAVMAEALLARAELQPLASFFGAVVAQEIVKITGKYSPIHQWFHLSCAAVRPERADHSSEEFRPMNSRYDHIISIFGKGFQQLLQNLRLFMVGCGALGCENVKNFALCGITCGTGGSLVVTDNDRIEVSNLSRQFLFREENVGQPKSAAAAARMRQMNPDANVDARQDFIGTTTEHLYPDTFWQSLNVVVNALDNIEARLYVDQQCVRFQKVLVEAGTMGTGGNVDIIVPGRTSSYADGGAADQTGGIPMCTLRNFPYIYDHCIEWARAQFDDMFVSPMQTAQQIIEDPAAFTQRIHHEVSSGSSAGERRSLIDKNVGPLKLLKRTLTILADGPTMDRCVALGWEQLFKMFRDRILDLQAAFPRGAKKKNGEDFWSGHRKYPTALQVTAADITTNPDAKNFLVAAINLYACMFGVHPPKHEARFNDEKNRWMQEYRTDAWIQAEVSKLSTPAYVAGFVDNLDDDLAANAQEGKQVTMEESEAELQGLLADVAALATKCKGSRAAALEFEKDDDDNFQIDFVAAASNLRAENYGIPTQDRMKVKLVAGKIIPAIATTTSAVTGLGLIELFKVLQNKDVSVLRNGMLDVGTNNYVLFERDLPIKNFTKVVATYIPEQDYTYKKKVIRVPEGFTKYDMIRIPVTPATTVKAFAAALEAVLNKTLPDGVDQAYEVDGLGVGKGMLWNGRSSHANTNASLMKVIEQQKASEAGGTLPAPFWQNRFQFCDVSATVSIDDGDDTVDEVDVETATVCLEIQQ
Briefly: Leishmania donovani Ubiquitin Activating Enzyme (LdE1). The assay is classed as functional. The conditions noted are these: 30 µM.

Assay [3] concerns the target AMP-activated protein kinase, AMPK (Homo sapiens) (UniProt P54646+O43741+P54619+Q9UGJ0+Q9Y478+Q13131+Q9UGI9). Briefly: AMP-dependent Kinase enzyme assay. An in vitro enzyme assay that detects ADP turnover that is directly proportional to AMPK activity. This uses naive AMPK that is activated during the assay with MK-8722. The assay is classed as functional. The note with it: 30 µM.

The target of assay [4] is Sialic acid-binding Ig-like lectin 9 (Homo sapiens) (UniProt Q9Y336). Briefly: Hs-Siglec9 ALPHAscreen SOP 20170721. The note with it: 10 µM. Background: In Alpha technology, singlet oxygen from a donor bead excites a nearby acceptor bead.
For the next assay, the system named is Trypanosoma cruzi. Briefly: Trypanosoma cruzi phosphomannomutase and mannose-1-phosphate guanylyltransferase assay. The format is functional. The conditions noted are these: 10 µM.
For assay [5], the target named is T2, Arginase-2, mitochondrial (Homo sapiens) (UniProt P78540).
T2 sequence (whole entry): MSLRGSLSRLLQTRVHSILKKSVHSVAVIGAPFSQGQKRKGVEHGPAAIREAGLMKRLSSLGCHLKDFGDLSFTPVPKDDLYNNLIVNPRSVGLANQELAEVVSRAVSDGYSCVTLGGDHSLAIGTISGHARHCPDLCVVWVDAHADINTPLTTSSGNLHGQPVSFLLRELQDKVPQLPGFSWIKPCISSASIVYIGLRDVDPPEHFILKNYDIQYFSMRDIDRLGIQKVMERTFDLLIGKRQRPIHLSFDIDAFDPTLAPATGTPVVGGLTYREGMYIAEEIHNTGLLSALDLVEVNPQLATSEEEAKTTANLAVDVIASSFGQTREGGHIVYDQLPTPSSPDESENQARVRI
Briefly: in vitro enzyme assay to detect the production of urea directly proportional to the activity of Arginase II. Further: in the data most compounds retested in dose-response had high values. The format is functional. The conditions noted are these: 33.3 µM.

The target of assay [6] is T3, Proteasome subunit beta (Trypanosoma cruzi) (UniProt O96673).
T3 sequence (whole entry): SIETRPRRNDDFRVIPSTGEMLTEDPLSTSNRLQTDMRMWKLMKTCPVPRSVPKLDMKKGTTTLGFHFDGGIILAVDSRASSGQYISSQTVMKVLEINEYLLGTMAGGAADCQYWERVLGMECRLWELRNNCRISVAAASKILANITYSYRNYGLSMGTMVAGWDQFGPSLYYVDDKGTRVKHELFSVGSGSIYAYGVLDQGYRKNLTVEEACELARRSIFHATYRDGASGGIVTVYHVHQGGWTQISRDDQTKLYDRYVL
Briefly: Trypanosoma cruzi proteasome chymotrypsin-like activity (TcProtChymo) assay. Further: in the data most compounds retested in dose-response had high values. The note with it: 9.37 µM. The assay is classed as functional.

For another assay, the species on record is Homo sapiens. Briefly: To identify inhibition of the IFN signalling (Jak-Stat) pathway via expression of an eGFP reporter gene under the control of an IFN-stimulated response element (ISRE) containing MxA promoter. The assay is classed as functional. The note with it: 30 µM. On the technique in general: In a reporter assay the amount or activity of a reporter protein is the signal.

Assay [7] deals with T4, Tyrosyl-tRNA synthetase, putative (Trypanosoma cruzi (strain CL Brener)) (UniProt Q4DSP6).
T4 sequence (whole entry): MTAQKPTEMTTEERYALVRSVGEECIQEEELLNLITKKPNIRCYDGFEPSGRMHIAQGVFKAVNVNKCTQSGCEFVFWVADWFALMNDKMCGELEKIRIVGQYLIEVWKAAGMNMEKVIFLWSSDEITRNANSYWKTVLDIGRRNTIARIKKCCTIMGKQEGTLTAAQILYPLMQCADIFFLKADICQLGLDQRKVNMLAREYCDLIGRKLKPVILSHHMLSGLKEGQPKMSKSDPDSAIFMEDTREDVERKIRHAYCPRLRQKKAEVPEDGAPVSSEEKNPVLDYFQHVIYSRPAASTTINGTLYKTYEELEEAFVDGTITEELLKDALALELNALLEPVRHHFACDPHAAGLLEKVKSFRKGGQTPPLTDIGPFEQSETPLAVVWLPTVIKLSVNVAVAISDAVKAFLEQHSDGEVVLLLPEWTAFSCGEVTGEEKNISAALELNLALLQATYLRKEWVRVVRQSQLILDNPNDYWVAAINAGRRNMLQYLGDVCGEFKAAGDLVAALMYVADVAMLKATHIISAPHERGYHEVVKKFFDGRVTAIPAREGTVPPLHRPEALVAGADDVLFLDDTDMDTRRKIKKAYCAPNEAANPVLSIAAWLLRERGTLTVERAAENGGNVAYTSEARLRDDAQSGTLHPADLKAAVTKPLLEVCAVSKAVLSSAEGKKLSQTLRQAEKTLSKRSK
Briefly: Trypanosoma cruzi tyrosyl tRNA synthetase (TcYRS) _High Tyrosine SOP. Further: in the data most compounds retested in dose-response had high values. The format is functional. The conditions noted are these: 30 µM.

In assay [8] the target is T4, Tyrosyl-tRNA synthetase, putative (Trypanosoma cruzi (strain CL Brener)). Briefly: Trypanosoma cruzi tyrosyl tRNA synthetase (TcYRS) SOP. The conditions noted are these: 30 µM. The assay is classed as functional.
Assay [9] concerns the target Chromo domain-containing protein 1 (Saccharomyces cerevisiae (strain ATCC 204508 / S288c) (Baker's yeast)) (UniProt P32657). Briefly: ScCHD-1 Enzyme Inhibition Assay. Further: in the data most compounds retested in dose-response had high values. The note with it: 30 µM. The assay is classed as functional.

Chromo domain-containing protein 1 (Saccharomyces cerevisiae (strain ATCC 204508 / S288c) (Baker's yeast)), sequence (P32657 whole entry, the tested form may be a part): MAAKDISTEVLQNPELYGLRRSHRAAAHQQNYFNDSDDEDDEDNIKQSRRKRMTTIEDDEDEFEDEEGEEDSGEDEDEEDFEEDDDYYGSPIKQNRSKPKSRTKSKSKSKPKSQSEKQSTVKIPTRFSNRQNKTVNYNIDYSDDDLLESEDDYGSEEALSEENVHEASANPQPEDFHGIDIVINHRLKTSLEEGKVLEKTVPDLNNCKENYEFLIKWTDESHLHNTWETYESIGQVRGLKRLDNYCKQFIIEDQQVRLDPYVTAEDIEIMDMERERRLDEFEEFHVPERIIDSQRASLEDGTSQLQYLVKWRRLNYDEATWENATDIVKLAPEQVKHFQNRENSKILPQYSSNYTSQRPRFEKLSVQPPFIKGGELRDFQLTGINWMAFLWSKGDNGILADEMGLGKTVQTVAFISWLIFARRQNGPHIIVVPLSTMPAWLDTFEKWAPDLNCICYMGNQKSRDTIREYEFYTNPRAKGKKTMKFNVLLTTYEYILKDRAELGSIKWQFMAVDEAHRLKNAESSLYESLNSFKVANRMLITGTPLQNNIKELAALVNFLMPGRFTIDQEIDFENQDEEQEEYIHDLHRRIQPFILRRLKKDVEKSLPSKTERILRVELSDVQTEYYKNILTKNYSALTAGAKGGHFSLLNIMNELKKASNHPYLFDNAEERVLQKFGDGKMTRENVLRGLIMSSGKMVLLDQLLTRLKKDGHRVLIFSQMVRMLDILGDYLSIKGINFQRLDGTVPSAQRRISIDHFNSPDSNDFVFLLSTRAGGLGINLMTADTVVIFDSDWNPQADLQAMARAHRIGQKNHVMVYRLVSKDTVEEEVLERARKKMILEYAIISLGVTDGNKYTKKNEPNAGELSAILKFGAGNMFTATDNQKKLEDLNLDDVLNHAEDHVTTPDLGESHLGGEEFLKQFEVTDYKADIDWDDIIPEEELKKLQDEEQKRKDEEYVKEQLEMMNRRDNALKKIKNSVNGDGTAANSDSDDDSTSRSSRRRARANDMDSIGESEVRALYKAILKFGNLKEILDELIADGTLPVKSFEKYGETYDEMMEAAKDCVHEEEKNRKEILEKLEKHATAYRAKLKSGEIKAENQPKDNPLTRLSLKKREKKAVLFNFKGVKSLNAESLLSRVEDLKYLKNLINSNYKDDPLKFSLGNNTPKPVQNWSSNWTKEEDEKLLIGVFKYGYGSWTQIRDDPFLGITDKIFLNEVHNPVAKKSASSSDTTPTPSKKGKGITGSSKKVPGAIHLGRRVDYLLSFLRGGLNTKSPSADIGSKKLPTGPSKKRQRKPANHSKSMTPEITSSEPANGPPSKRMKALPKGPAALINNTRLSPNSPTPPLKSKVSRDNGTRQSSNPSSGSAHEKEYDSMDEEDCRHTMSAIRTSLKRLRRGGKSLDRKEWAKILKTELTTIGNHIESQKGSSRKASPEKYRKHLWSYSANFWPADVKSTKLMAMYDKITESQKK
Protein translocase subunit SecA (Escherichia coli (strain K12)), sequence (P10408 whole entry): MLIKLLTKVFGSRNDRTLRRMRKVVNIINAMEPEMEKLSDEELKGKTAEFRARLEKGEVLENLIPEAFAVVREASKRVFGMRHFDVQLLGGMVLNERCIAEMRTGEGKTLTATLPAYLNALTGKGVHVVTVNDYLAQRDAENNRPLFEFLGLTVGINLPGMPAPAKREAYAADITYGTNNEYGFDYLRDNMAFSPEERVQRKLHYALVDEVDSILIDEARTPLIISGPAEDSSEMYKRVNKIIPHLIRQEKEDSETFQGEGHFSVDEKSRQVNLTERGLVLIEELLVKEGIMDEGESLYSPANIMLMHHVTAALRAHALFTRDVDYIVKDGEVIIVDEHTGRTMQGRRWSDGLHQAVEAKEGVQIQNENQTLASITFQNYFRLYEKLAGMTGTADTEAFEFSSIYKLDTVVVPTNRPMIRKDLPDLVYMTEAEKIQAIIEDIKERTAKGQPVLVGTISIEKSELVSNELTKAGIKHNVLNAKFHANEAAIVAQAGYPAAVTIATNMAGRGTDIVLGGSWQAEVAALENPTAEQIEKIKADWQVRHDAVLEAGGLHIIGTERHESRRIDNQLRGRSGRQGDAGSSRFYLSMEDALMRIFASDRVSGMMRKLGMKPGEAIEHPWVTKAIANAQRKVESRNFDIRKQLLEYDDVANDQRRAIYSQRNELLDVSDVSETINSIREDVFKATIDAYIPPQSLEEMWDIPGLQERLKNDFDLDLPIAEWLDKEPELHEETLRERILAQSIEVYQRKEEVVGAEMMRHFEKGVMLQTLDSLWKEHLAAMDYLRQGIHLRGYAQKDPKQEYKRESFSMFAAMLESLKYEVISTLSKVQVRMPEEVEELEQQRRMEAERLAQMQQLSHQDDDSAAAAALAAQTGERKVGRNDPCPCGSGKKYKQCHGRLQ
Sialic acid-binding Ig-like lectin 9 (Homo sapiens), sequence (Q9Y336 whole entry): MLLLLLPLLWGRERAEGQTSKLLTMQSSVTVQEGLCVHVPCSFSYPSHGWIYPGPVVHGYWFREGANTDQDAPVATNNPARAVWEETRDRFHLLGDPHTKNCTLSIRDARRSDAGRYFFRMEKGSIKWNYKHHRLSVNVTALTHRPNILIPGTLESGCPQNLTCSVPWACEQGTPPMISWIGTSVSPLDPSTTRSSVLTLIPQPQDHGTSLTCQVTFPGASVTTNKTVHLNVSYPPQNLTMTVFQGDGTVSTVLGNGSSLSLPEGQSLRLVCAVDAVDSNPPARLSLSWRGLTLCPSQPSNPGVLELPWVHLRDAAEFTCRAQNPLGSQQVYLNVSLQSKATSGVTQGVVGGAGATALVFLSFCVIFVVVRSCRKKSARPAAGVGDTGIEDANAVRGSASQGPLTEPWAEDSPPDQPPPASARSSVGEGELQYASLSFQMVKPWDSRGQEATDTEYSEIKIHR

For `O=S(=O)(NCc1ccccc1Cn1cncn1)C1CCCC1`, the Percent Effect was -2.89% in assay [1]; 8.86% in [2]; 4.47% in [3]; 2.98% in assay [4]; -3.59% with Trypanosoma cruzi; 1.5% in assay [5]. Moreover, the Percent Effect in [6] is 10.1%; in the assay filed under Homo sapiens, 5.73%; in assay [7], 8.33%; in assay [8], 12.7%; in assay [9], -12.6%.

Turning to `O=C(NC1CC1)N1CCc2ncnc(-c3ccncc3)c2CC1`, the Percent Effect in assay [1] was 5.45%; in assay [2] it was 10.7%; in [3], 17.6%; in assay [4], 1.38%; with Trypanosoma cruzi, -6.37%; in assay [5] it was -55.4%. Besides, the Percent Effect is 12% in assay [6]; 4.1% in the assay listed under Homo sapiens; 2.08% in [7]; 25% in assay [8]; -4.64% in assay [9].

Consider `O=C(c1cc(F)ccc1F)C1CCN(C(=O)c2cccnc2O)CC1`, for which the Percent Effect in assay [1] is -5.29%; in [2] it was 7.79%; in assay [3], 3.43%; in assay [4] it was 13.6%; in the assay on Trypanosoma cruzi it was 2.06%; in assay [5] it was 0.21%. The Percent Effect in assay [6] is 3.8%; in the assay listed under Homo sapiens, -28.1%; in assay [7] it was 1.91%; in assay [8], 9.41%; in assay [9], -12.7%.

As for `CCCc1cc(NC2CCc3ncnn3C2)n2ncnc2n1` (stereo unspecified), the Percent Effect is -4.43% in [1]; 5.48% in assay [2]; 7.3% in [3]; -5.57% in assay [4]; -2.74% with Trypanosoma cruzi; -0.455% in [5]. In addition, the Percent Effect was 10.1% in assay [6]; 17.2% in the assay filed under Homo sapiens; 2.15% in assay [7]; 7.5% in [8]; -3.04% in [9].

For the compound `CC(C)NC(=O)c1n[nH]c(-n2cnnc2)n1`, the Percent Effect is -5.17% in assay [1]; 9.33% in assay [2]; -5.08% in [3]; 5.32% in assay [4]; 1.77% with Trypanosoma cruzi; -4.05% in [5]. The Percent Effect is 2.77% in assay [6]; 2.63% in the assay filed under Homo sapiens; 4.23% in assay [7]; 10.3% in [8]; -8.26% in assay [9].

As to `Cc1ccoc1C(=O)NCC(Cc1ccc(F)cc1)C(N)=O` (stereo unspecified), the Percent Effect in [1] is -1.94%; in [2] it was 18.2%; in assay [3], 4.14%; in assay [4] it was 0.338%; with Trypanosoma cruzi it was 3.62%; in [5], 4.42%. Besides, the Percent Effect in [6] was 15.3%; in the assay filed under Homo sapiens, -1.29%; in [7] it was 7.62%; in assay [8], 23.5%; in assay [9], -14.3%.

As to `COc1ccc(C(CNC(=O)Nc2cn[nH]c2)N2CCOCC2)cc1` (stereo unspecified), the Percent Effect is -3.98% in assay [1]; 7.79% in assay [2]; 3.92% in assay [3]; 0.747% in [4]; 4.8% in the assay on Trypanosoma cruzi; 1.05% in assay [5]. The Percent Effect was 15% in assay [6]; -2.67% in the assay filed under Homo sapiens; 10.5% in [7]; 25.9% in assay [8]; -20.4% in [9].

Consider `COc1ccc(-c2nc(CN3CCN(CCO)CC3)co2)cc1`, for which the Percent Effect in assay [1] is -2.39%; in assay [2], 20.8%; in [3], -11.9%; in assay [4] it was -1.67%; in the assay with Trypanosoma cruzi it was 8.8%; in [5] it was 4.98%. Moreover, the Percent Effect in [6] is 15.2%; in the assay filed under Homo sapiens, 29%; in assay [7] it was 5.83%; in [8], 24.4%; in assay [9], -9.19%.

For the compound `COc1ccccc1CN(C)c1nccc(-c2cn(C)nc2C)n1`, the Percent Effect in [1] was -1.09%; in assay [2], 5.33%; in assay [3], 2.11%; in assay [4], 8.22%; in the assay on Trypanosoma cruzi it was 4.58%; in [5] it was 24%. For the same compound, the Percent Effect was 16% in assay [6]; 34.9% in the assay listed under Homo sapiens; 6.01% in assay [7]; 16.1% in assay [8]; -5.41% in [9].

Regarding `Cc1nn(C)c(C)c1CCC(=O)N1CCCC1Cn1cccn1` (stereo unspecified), the Percent Effect in [1] is -4.71%; in [2], -2.7%; in assay [3], 5.43%; in assay [4], -1.49%; in the assay with Trypanosoma cruzi it was -3.52%; in assay [5] it was 2.08%. Besides, the Percent Effect is 3.63% in assay [6]; -0.691% in the assay filed under Homo sapiens; 1.98% in [7]; 11% in assay [8]; 1.96% in assay [9].

As to `O=C(Cn1cccn1)NCC1(c2ccccc2)CC1`, the Percent Effect in assay [1] was -4.9%; in assay [2], 2.6%; in assay [3] it was 0.192%; in assay [4], -7.24%; in the assay on Trypanosoma cruzi, -2.25%; in assay [5] it was 2.74%. The Percent Effect in assay [6] is -1.86%; in the assay listed under Homo sapiens it was 23.2%; in assay [7], -0.952%; in assay [8], -2.35%; in assay [9] it was -6.03%.
